An excerpt weighted towards active compounds, which were near 21% of everything screened.
HCMV inh: human cytomegalovirus inhibition; HFF cells, HCMV-luciferase reporter, 72 h; hits give low values; activity change, negative = inhibition, % at 57.5 µM; 410,000 compounds, 4.5% hits; in the data active = activity change below about -60%; inconclusive = no clear call, values can overlap the other calls; inactive = above about -39%; also: % is scaled to controls: 0 for no effect and ±100 for the full control effect
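Luciferase read-out from HCMV-luciferase-infected HFFs (MOI 1 PFU/cell) 72 h post infection at 37C; compounds added after 16 h cell attachment; activity normalized between buffer-only basal and Salinomycin (10uM) inhibitor controls.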
Pf growth 96h: P. falciparum growth inhibition at 96 hours; P. falciparum luciferase reporter growth, 96 h; Potency, µM (highest dose often 28.7 µM), for the others: at the highest dose activity change, negative = inhibition, actives largely listed as inhibitors; 320,000 compounds, 6.9% hits; also: potency is read from the fitted curve at half-maximal effect; % is scaled to controls: 0 for no effect and ±100 for the full control effect
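Two-generation exposure (96 h) targets delayed-death phenotype. Reporter parasites carrying integrated firefly luciferase, in red cells at 2% hematocrit and 0.05% parasitemia final, kept at 37 C, 5% CO2; luminescence loss indicates inhibition.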
Pf growth 48h: inhibits P. falciparum growth in the first generation, 48 h. 310,000 compounds, 5.9% hits. AID 504832. P. falciparum luciferase growth in erythrocytes, 48 h. Potency, µM (doses to about 28.7 µM), for inactives: top-dose activity change, negative = inhibition, most hits filed as inhibitors; also: potency is read from the fitted curve at half-maximal effect; % is scaled to controls: 0 for no effect and ±100 for the full control effect
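In quantitative HTS format, infected erythrocytes bearing luciferase-reporter parasites were treated for a single generation at 37 C. Luminescence after adding detection reagent served as the growth measure.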
HCV inh: blocks hepatitis C virus. Potency, µM (titrated, usually from 41.8 µM), without a hit: at the highest dose activity change, negative = inhibition, most hits filed as inhibitors. Huh7.5.1 HCVcc-Cre infection, luciferase reporter, 44 h. 340,000 compounds, 3.4% hits; also: potency is read from the fitted curve at half-maximal effect; % is scaled to controls: 0 for no effect and ±100 for the full control effect
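Cells seeded at 1,000/well and cultured 4 h, then compounds added followed by HCVcc-Cre virus (~0.5 moi). After 44 h further culture, luciferase substrate was added, plates held 15 min at room temperature, and luminescence read for 15 sec.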
Shiga toxin inh: inhibitors of Shiga toxin in Vero cells. inhibition, % at 38.7 µM. AID 2315. 290,000 compounds, 9.2% hits. Vero cells, Shiga toxin protein synthesis inhibition reporter; in the data active = inhibition mostly above about 28%, no sharp cut-off; inactive = mostly below about 43%; also: 0% is about no effect
Cycloheximide cs: counter-screen for Shiga toxin inhibitors: cycloheximide protein synthesis inhibition; cell reporter, cycloheximide protein synthesis inhibition counterscreen; max response, %; 300,000 compounds, 12% hits; in the data active = max response mostly above about 13%, no sharp cut-off; inactive = mostly below about 14%; also: read at 38.3 µM for the half of the compounds with a filed dose; 0% is about no effect
Starred values were filed as active, the others as inactive; i = inactive; ? = inconclusive; . = not tested or not shown; [ ] = remark or other dose. Unless noted, calls follow the shape of the dose curve; as a rule, active = well fitted inhibition curve with a large enough effect; inconclusive = small, poorly fitted or top-dose-only effect, or another doubt; inactive = no such curve, though single readings can be large or run the other way.

SMILES	HCMV inh	Pf growth 96h	Pf growth 48h	HCV inh	Shiga toxin inh	Cycloheximide cs
Cc1ccccc1NC(=O)c1ccc(S(=O)(=O)N(C)C)cc1	55.8	-2.4%	-18.3%	0.9%	-1.9	-0.7
COc1ccccc1C(C)Nc1nc(-c2cccnc2)nc2ccccc12 (stereo unspecified)	-7.6	?	13.1µM*	?	-7.3	-4.0
CCOC(=O)c1ccc(NC(=O)CSc2nccn2C)cc1	52.4	10.3%	13.3%	0.5%	60.8	38.9*
Cc1ccc(NC(=S)/C(=C(\[O-])c2ccc(F)cc2)[n+]2ccccc2)cc1	-72.9*	-0.3%	2.2%	-11.2%	36.3	21.3*
Nc1cc(Cl)ccc1Nc1ccncc1	16.1	?	15.1%	9.1%	-11.2	-1.7
O=C(N/N=C\c1ccc(Cl)cc1)c1sccc1-n1cccc1	4.4	?	1.2%	7.7%	70.3*	32.5*
CCOc1ccc(-n2c(=O)c3c(C)c(C)sc3n(CC(=O)c3ccccc3)c2=O)cc1	-24.5	.	.	.	.	.
CCOC(=O)CCCCC(=O)c1[nH]c(=O)[nH]c1CSc1nnc2c3cc(Br)ccc3n(C)c2n1	.	43.4%	10.4µM*	.	3.4	-1.7
Cn1cccc1C(=O)NCCc1ccccc1	77.1	229.1%	180.1%	11.3%	51.3*	23.5*
Cc1cc(OC(C)C(=O)Nc2ccncc2)ccc1Cl (stereo unspecified)	-15.1	9.28µM*	?	?	-12.3	-0.9
CC1CN(C(=O)C(C)OC(=O)c2ccc3ncsc3c2)CC(C)O1 (stereo unspecified)	31.4	6.6%	-0.8%	8.6%	.	.
CN(CC(=O)Nc1ccccc1Br)C(=O)c1cccnc1Nc1cccc(C(F)(F)F)c1	-24.2	?	?	.	21.7	9.9
O=S(=O)(Nc1cccc(-c2ccc(N3CCCCCC3)nn2)c1)c1ccccc1F	58.1	14.7µM*	98.7%	-7.3%	110.2*	31.8*
Nc1nc2c(F)c(F)c(F)cc2s1	-1.9	-0.2%	18.5%	12.4%	-4.1	8.0
Cc1ccc(CCNC(=O)c2cc(-c3ccncc3)nc3ccc(S(=O)(=O)N4CCOCC4)cc23)cc1	?	-25.6%	?	16.3%	-14.0	5.4
COc1cccc(CNC(=O)C2CCN(C(=O)N3CCOc4ccc(Cl)cc43)CC2)c1OC	-1.1	.	.	.	.	.
Cc1ccc(-c2csc(NC(=O)Cc3ccc(F)cc3)n2)o1	-1.7	-17.8%	-2.9%	?	36.9	14.6*
COc1ccccc1N1CCN(C(=O)c2ccccc2SCC(=O)NCc2ccco2)CC1	-20.7	-8.5%	?	0.6%	.	.
CCOc1ccccc1NC(=O)CSC1=Nc2ccccc2C2=NC(CC(=O)NCc3ccc4c(c3)OCO4)C(=O)N12 (stereo unspecified)	18.2	.	.	.	.	.
CCCOc1ccc(C2C(=O)N(C3CCCCCC3)CC(=O)N2CCC2=CCCCC2)cc1OC (stereo unspecified)	-2.0	.	.	.	.	.
CCOC(=O)c1c(C)[nH]c(N=Nc2ccccc2)c1C	152.3	9.5%	.	?	82.0*	54.5*
CCCCCOc1ccc(/C=C/C(=O)Nc2sc3c(c2C(=O)OCC)CCC3)cc1OC	-7.3	.	.	.	.	.
Cc1ccc(-c2nc(CS(=O)(=O)CC(=O)NCCCN(Cc3ccccc3)C(C)C)c(C)o2)cc1	62.3	5.9%	?	10µM*	-9.4	-3.3
Cc1onc(-c2ccccc2Cl)c1C(=O)N[C@H]1C(=O)N2[C@H]1SC(C)(C)[C@H]2C(=O)O	.	-31.6%[12.8 µM]	-27.1%[12.8 µM]	.	.	.
CCN(CC)CCC(c1ccc(N(C)C)cc1)c1c(OC)cc(OC)c2ccc(=O)oc12 (stereo unspecified)	1.7	?	11.7µM*	-3.1%	-7.0	-3.6
SMILES	HCMV inh	Pf growth 96h	Pf growth 48h	HCV inh	Shiga toxin inh	Cycloheximide cs
CNC(=O)c1ccc2nc(CCc3ccccc3)oc2c1	55.1	.	.	.	.	.
COC(=O)c1ccc(CSc2nnc(CNC(=O)COc3ccc(Cl)cc3)o2)o1	-12.0	5.86µM*	-11.8%	?	-19.8	-2.0
N#C/C(=C\c1ccc(N2CCOCC2)cc1)c1ccccc1	88.9	368.2%	293.8%	-28.3%	19.0*	50.7*
CCOC(=O)c1ccc(NC(=S)N(CCCN2CCCC(C)C2)Cc2ccco2)cc1 (stereo unspecified)	-29.3	?	?	10µM*	-9.0	-1.0
COc1ccc2c(C)cc(SCn3nnc4ccccc4c3=O)nc2c1	-65.5*	59.1%	24.5%	-3.9%	-5.8	6.5
COC(=O)[C@]12C[C@H](CC(=O)N3CCOCC3)C(=O)N(Cc3ccccc3)C1=C[C@H](C1CCCC1)O[C@@H]2C	11.0	.	.	.	.	.
O=C(COC(=O)c1ccc2[nH]c3c(c2c1)CCCC3)Nc1ccccc1Cl	17.8	?	?	?	3.0	-0.9
COc1cc(OC)cc(C(=O)NC(=S)NNC(=O)[C@H]2C[C@@H]2c2ccccc2)c1	21.6	-16.7%	?	-15.6%	9.4	-0.7
Cc1ccc(CC(=O)Nc2cc(C)ccn2)cc1	?	-15.0%	30.8%	2.7%	17.3	15.6
Cc1ccc(C(c2sc3nc(-c4ccco4)nn3c2O)N2CCN(c3ccc(F)cc3)CC2)cc1 (stereo unspecified)	3.1	.	.	.	.	.
COc1ccc(C2=Nc3ccccc3N(C(=O)c3ccc4c(c3)OCO4)C2C(=O)NCc2ccccc2)cc1 (stereo unspecified)	-71.5*	.	.	.	.	.
COc1ccc([C@H]2CC(=O)C[C@@H](CCn3cc(C)nn3)O2)cc1	-9.4	.	.	.	.	.
CC(C)Oc1ccc(CNC(=O)C(C)n2ccc3cc(S(=O)(=O)N4CCCCCC4)ccc32)cc1 (stereo unspecified)	6.9	.	.	.	.	.
Cc1ccc(NC(=O)C2(C)Cc3ccccc3C(=O)O2)cc1 (stereo unspecified)	-60.1*	24.4%	1.7%	-23.8%	17.7	10.2
CC1CCN(C(=S)NC(=O)c2ccco2)CC1	-68.5*	-1.0%	17.3%	14.0%	50.0	33.1*
Nc1nc(Cl)nc2c1ncn2C1OC(CO)C(O)C1F (stereo unspecified)	.	.	.	.	-9.9	-2.9
CC(C)CCn1c(=O)c(C(=O)Nc2ccccc2S(N)(=O)=O)c(O)c2ccccc21	-97.4*	.	-3.1%	?	59.6	19.9
CCNC(=O)C1Cc2ccccc2CN1S(=O)(=O)c1ccc(F)cc1 (stereo unspecified)	-0.6	24.8%	0.828µM*	6.2%	-3.2	-0.4
CCN1C(=O)C(CC(=O)Nc2cccc(C(C)=O)c2)S/C1=N\c1ccccn1 (stereo unspecified)	-27.6	-11.4%	18.8%	9.0%	18.1	1.1
CCOC(=O)C1(Cc2ccc(OC)cc2)CCN(C(=O)c2cncs2)CC1	37.3	?	-7.1%	8.1%	30.7	15.7*
CCc1ccc(OC(=O)c2sc3ncn(Cc4cccc(F)c4)c(=O)c3c2C)cc1	13.9	.	.	.	.	.
